FMDV antiviral – High Throughput Screening for Foot and Mouth Disease Virus Antivirals; FMDV antiviral cell-based qHTS; Potency, µM (series often up to 57.9 µM), without a hit: at the top dose activity change, negative = inhibition, most hits filed as inhibitors; actives 1.2% (n = 410,000); calls by dose curve; tested in HEK293T cells; further: read-out not given here; potency means the concentration at half of the fitted maximal effect; nearly all actives have a fitted effect of over 45% in size
VACV Venus inh – qHTS for Stage-Specific Inhibitors of Vaccinia Orthopoxvirus: Venus Reporter Primary qHTS | Potency, µM (series often up to 36.5 µM), without a hit: top-dose activity change, negative = inhibition, usual class: inhibitors | actives 0.46% (n = 330,000) | Vaccinia virus Venus reporter expression, fluorescence; calls by dose curve; tested in A549 cells; further: potency means the concentration at half of the fitted maximal effect; nearly all actives have a fitted effect of over 30% in size
VACV mCherry inh – qHTS for Stage-Specific Inhibitors of Vaccinia Orthopoxvirus: mCherry Reporter Primary qHTS; Vaccinia virus mCherry reporter infection, fluorescence; AID 720579, 2013; actives 0.63% (n = 310,000); Potency, µM (titrated, usually from 36.5 µM), inactives show at the highest dose activity change, negative = inhibition, hits mostly inhibitors; calls by dose curve; tested in A549 cells; further: potency means the concentration at half of the fitted maximal effect; nearly all actives have a fitted effect of over 35% in size
Lassa entry inh – qHTS for Inhibitors of binding or entry into cells for Lassa Virus; Lassa virus pseudotype entry inhibition, cell reporter; Potency, µM (titrated, usually from 37.9 µM), inactives show at the top dose activity change, negative = inhibition, usual class: inhibitors; actives 1.2% (n = 300,000); AID 540256, 2011; calls by dose curve; tested in HEK293 cells; further: potency means the concentration at half of the fitted maximal effect; nearly all actives have a fitted effect of over 50% in size
HCMV antiviral – qHTS Assay for inhibitors of the human cytomegalovirus (HCMV). HFF cells, HCMV-luciferase reporter, 72 h; hits give low values. actives 4.5% (n = 410,000). activity change, negative = inhibition, % at 57.5 µM; in the data active means activity change below about -60%; inconclusive means no clear call, values can overlap the other calls; inactive means above about -39%
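Two-dose cell screen: HFF monolayers treated with compounds and infected with luciferase-expressing HCMV at 1 PFU/cell, 72 h at 37C, then lysed for luciferase measurement.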
Marburg entry inh – qHTS for inhibitors of binding or entry into cells for Marburg Virus; Marburg virus pseudotyped entry inhibition, cell reporter; actives 1.8% (n = 300,000); Potency, µM (series often up to 37.8 µM), inactives show at the top dose activity change, negative = inhibition, usual class: inhibitors; calls by dose curve; tested in HEK293 cells; further: potency means the concentration at half of the fitted maximal effect
An asterisk follows results filed as active; i = inactive; ? = inconclusive; . = not tested or not shown; [ ] = another dose, or the depositor's remark. This is a sample that favours compounds with a hit; in the whole collection about 6.5% have one here. On the % scale 0 is the no-effect control and ±100 the full control effect.

SMILES	FMDV antiviral	VACV Venus inh	VACV mCherry inh	Lassa entry inh	HCMV antiviral	Marburg entry inh
Cc1ccc2nc(-c3ccc(NC(=O)Cc4cccs4)cc3)[nH]c2c1	.	12.6µM*	?	?	25.1	-20.9%
CC(=O)N1c2ccc(S(=O)(=O)NCC3CCC(C(=O)Nc4cc(C)ccc4C)CC3)cc2CC1C (centres undefined)	?	-28.9%	-8.2%	6.7%[46.1 µM]	-16.1	.
COc1ccc(N2CCN(C(=O)CCCOc3cc(=O)n(C)c4ccccc34)CC2)cc1	?	.	.	8.8%	135.5	?
COC(=O)N1C(c2ccccc2)=Cc2ccccc2C1C1(C(=O)OC)CCCC1=O (centres undefined)	.	.	.	?	.	-0.7%[14.2 µM]
CCc1cc2c(=O)c(-c3ccc4c(c3)OCCO4)coc2cc1OS(C)(=O)=O	-0.8%	?	?	?	?	5.62µM*
O=c1oc2ccccc2cc1-c1nc2ccccc2o1	20.2%	.	.	-17.1%	201.6	10.2%
C[C@H]1CN(C(=O)OC(C)(C)C)CCN1c1ccc(N2CC[C@@H](O)C2)c(C#N)c1	.	.	.	.	33.7	.
COc1cccc2ccc(CN3CCC4(CC3)c3ccccc3[C@@H](NC(=O)c3ccccc3)[C@@H]4O)nc12	-1.2%	3.3%	-12.2%	.	.	.
C#CCN(C[C@@H]1[C@@H](OC(=O)NC2CC2)[C@@H](OC(=O)NC2CC2)Cn2c(=O)n(CCCCCC)c(=O)n21)S(=O)(=O)c1ccc(C)cc1	?	?	i	.	-8.4	.
O=C(Oc1ccc([N+](=O)[O-])cc1)c1cc(-c2ccccc2)nc2ccccc12	20µM*	-8.8%	.	5.3%	-6.6	0.5%
CC(C)(C)[C@H](N)C(=O)N[C@H]1CCC2C3CC=C4C[C@@H](O)CC[C@]4(C)C3CC[C@@]21C (some centres undefined)	-11.5%	?	?	?	-99.3*	?
N/C(Cc1cccc2ccccc12)=N\OC(=O)c1cccs1	-13.6%	-7.8%	-2.0%	2.7%	.	3.6%
Cc1ccc(S(=O)(=O)c2nnn3c2nc(NCc2cccs2)c2sccc23)cc1C	11.2%	?	?	?	14.4	.
COc1ccccc1C/C(N)=N/OC(=O)c1cccs1	-5.8%	-3.9%	-2.8%	10µM*	64.5	11.2µM*
Cc1cc(C)c(C(=O)/C=C/c2ccc(C(C)C)cc2)c(=O)[nH]1	31.6µM*	?	5.01µM*	?	-102.9*	?
N=c1n(CCO)c2ccccc2n1CCOc1ccc(Cl)cc1Cl	28.2µM*	11.2µM*	?	.	-1.5	1.5%
CCn1c(=S)sc2c(=O)n(-c3ccccc3)c(=S)[nH]c21	-23.3%	-7.7%	-11.6%	-8.3%[46.1 µM]	-94.1*	?
CCOC(=O)N1CCN(S(=O)(=O)c2ccc(C)cc2)C1c1ccc(OC)cc1 (centres undefined)	-8.0%	.	.	23.1µM*	-17.0	?
CC(C)Oc1ccc(C(=O)Nc2nnc(SCC(=O)N3CCOCC3)s2)cc1	?	-14.0%	i	2.82µM*	-21.3	?
Cc1ccc(Cn2ncc3c(NN)ncnc32)cc1	5.5%	-2.7%	-9.0%	?	-86.4*	-5.1%
CCOC(=O)C1=C[C@@H](C(C)(C)C)N(S(=O)(=O)c2ccc(C)cc2)[C@H]1c1cccc(Cl)c1	-52.0%	-0.1%	12.7%	.	-87.9*	.
COc1cc(C(=O)Nc2nc(-c3ccc(C)cc3)cs2)ccc1OCC(=O)N1CCOCC1	22.4µM*	.	.	6.5%	-30.3	-2.4%
Nc1ccc(N2CCN(c3ncc(C(F)(F)F)cc3Cl)CC2)c(C(F)(F)F)c1	?	-4.9%	-12.5%	-1.2%[46.1 µM]	-104.2*	6.0%[46.1 µM]
COc1ccc2c(c1)-c1c(sn(-c3ccccc3)c1=S)C(C)(C)N2	?	-23.0%	-18.9%	-16.4%	?	-12.1%
CCCCCn1cc2c(c1-c1ccc(Cl)cc1)c(=O)n(C)c(=O)n2C	0.0%	-19.8%	-21.0%	?	-0.4	13.3%[46.1 µM]
SMILES	FMDV antiviral	VACV Venus inh	VACV mCherry inh	Lassa entry inh	HCMV antiviral	Marburg entry inh
OCC[C@@H]1C[C@H](O)[C@@H](O)[C@@]2(OCCc3cc(C(F)(F)F)ccc32)O1	.	.	.	.	-2.5	.
Cc1cc(C)c(Cn2c3ccccc3c3cnn(CC(=O)N4CCCCC4)c(=O)c32)c(C)c1	-7.7%	-10.0%	-19.5%	?	12.7	-3.2%[46.1 µM]
CC(=O)COC(=O)c1ccc2noc(-c3ccccc3)c2c1	-2.3%	-17.5%	i	-1.5%	-67.9*	?
O=C(/C=C/Sc1ccccc1)c1ccc(Cl)cc1	.	-3.6%	-14.1%	-71.2%	-76.3*	?
Cc1ccccc1C(=O)Nc1nc(-c2ccc(Br)cc2)ns1	?	?	?	2.7%[46.1 µM]	-95.5*	-2.5%[46.1 µM]
COc1ccccc1CCN1CCCC(CN(C)CC(C)(C)CO)C1 (centres undefined)	-16.2%	-11.1%	-12.7%	?	51.4	12.6µM*
O=c1cc(-c2ccccc2)n2c(SCc3ccccc3Cl)nnc2[nH]1	-3.2%	-5.7%	i	27.6%[46.1 µM]	-32.7	.
COC(=O)c1cc(Br)c(=O)n(CCc2ccccc2)c1	-15.0%	-6.3%	.	-1.2%	-103.3*	16.1%
COc1ccc(-c2c[n+](CC(=O)OC3CC(C)CCC3C(C)C)c3n2CCC3)cc1 (centres undefined)	12.6µM*	.	.	.	-99.7*	.
CCOC(=O)c1c(C)[nH]c(C)c1S(=O)(=O)N1CCCC(C(=O)N2CCN(c3cccc(C)c3C)CC2)C1 (centres undefined)	0.8%	-17.1%	-26.9%	11.2µM*	13.0	.
CCC(=O)N1CCN(c2ccccc2NC(=O)c2ccc([N+](=O)[O-])o2)CC1	-8.8%	-23.4%	?	-9.8%	-64.7*	?
Cc1[nH]nc2nc(SCC(=O)NCCC3=CCCCC3)n(-c3ccc(Br)cc3)c(=N)c12	-20.2%	.	.	.	-77.6*	.
COc1ccc(-c2cc(C(=O)N3CCCCCC3)c3ccccc3n2)cc1	21.5%	-22.8%	?	16.6%	-14.9	-10.6%
COc1ccc(CC(=O)NNC2=Nc3cccc4cccc2c34)cc1OC	29.5%	.	.	.	-0.3	.
Nc1nc(F)nc2c1ncn2[C@@H]1O[C@H](CO)[C@@H](O)[C@@H]1O	-18.3%	7.08µM*	3.16µM*	?	.	1.9%
CCOC(=O)N1CCN(C(=O)CSCC(=O)Nc2nc(-c3ccc(-c4ccccc4)cc3)cs2)CC1	?	?	?	.	-76.6*	.
Cc1oc(-c2ccc(C(=O)NCc3cccc(F)c3)cc2)nc1COc1ccccc1	0.0%	-1.0%	-8.4%	26.0%[46.1 µM]	-14.8	.
CC1=Nc2cc(C(=O)NC3CCCC3)ccc2Sc2ccc(Br)cc21	-24.1%	?	?	-21.2%[46.1 µM]	-75.6*	?
CCOc1ccc(NC(=O)CN(C)C(=O)c2ccccc2CCc2ccccc2)cc1OCC	-23.4%	-22.9%	-20.8%	-5.0%	-18.8	-25.9%[46.1 µM]
COC(=O)c1cnn(-c2ccc(Cl)cc2)c1/C=N/NC(N)=S	14.1µM*	-20.0%	-2.8%	?	?	?
CC(C)(C)OC(=O)N1CCC(c2c(C(=O)NCCN3CCC(Cc4ccccc4)CC3)cnn2-c2cccc(Cl)c2)CC1	?	11.2µM*	11.2µM*	?	-100.0*	.

Screening results from PubChem BioAssay.
